# In PubChem BioAssay AID624416 (The Scripps Research Institute Molecular Screening Center, 2012):
# Screen size: about 360,000 compounds; about 1,500 (0.42%) were called active. Cut-off read from the data, not from the text of the source: active = inhibition above about 8.5%; inactive = the rest. For the sample, actives were picked, then their nearest neighbours and some compounds at random.
# Tested on: HIV-1 gp120 / PG9 antibody interaction
# Test: binders of HIV-1 gp120 antibody PG9, primary screen, biochemical, TR-FRET (AID 624416)
# Conditions: TR-FRET gp120-PG9 antibody binding; at 6.7 µM; active compounds read high
row,SMILES,inhibition
1,Nc1ncnc2c1ncn2[C@@H]1O[C@H](C(=O)N[C@@H](CCc2ccccc2)C(=O)NCC(=O)N2CCOCC2)[C@@H](O)[C@H]1O,-1.35% (inactive)
2,COC(=O)C1=C(C)N(Cc2ccccc2C(F)(F)F)C(=NCc2ccc(C(F)(F)F)cc2)NC1c1ccc(F)cc1 (stereo not given),-2.66% (inactive)
3,CN1CCc2nc(SC(C(=O)O)c3ccccc3)c(C#N)c(-c3cccs3)c2C1 (stereo not given),1.9% (inactive)
4,COc1ccc(CNS(=O)(=O)c2cc(Br)ccc2Br)cc1,0.06% (inactive)
5,COc1cccc(-c2ccc(C#N)c(SCC(=O)NCCc3ccc(Cl)cc3)n2)c1,14.1% (active)
6,COCc1cc(N2CCN(C(=O)OC(C)(C)C)C[C@@H]2C)ccc1N1CCN(Cc2ccccc2)[C@H](C)C1,0.37% (inactive)
7,CC(C)(C)C(c1nc2ccccc2[nH]1)n1c(Cc2csc3ccccc23)nc2ccccc21 (stereo not given),3.67% (inactive)
8,COc1cccc(CNC(=O)c2cccnc2Sc2ccc(Cl)cc2)c1,14.9% (active)
9,CC(C)(C)c1ccc(S(=O)(=O)NCC2CCN(C(=O)C(=O)c3cc4ccccc4o3)CC2)cc1,-1.81% (inactive)
10,N#Cc1ccccc1Sc1ccccc1C(=O)OCC(=O)NC1CCCCC1,33% (active)
11,COc1ccc(S(=O)(=O)Nc2ccc3c(c2)C(=O)N([C@H](C)CO)C[C@H](C)[C@@H](CN(C)C)OCCCC[C@H](C)O3)cc1,-0.42% (inactive)
12,C=CCOc1cccc(C2C(C(=O)c3ccc(C)o3)=C(O)C(=O)N2CCN2CCOCC2)c1 (stereo not given),2.96% (inactive)
13,N#Cc1c(N)nc2c3c(sc(=N)c2c1N)NC(=O)CC3c1ccccc1Cl (stereo not given),36.3% (active)
14,O=S1(=O)c2c(cccc2N2CCCC2)O[C@H](COCc2ccccc2)CN1C1CC1,-1.25% (inactive)
15,COC(=O)c1cc2c(c3c4cc(F)ccc4n(S(=O)(=O)c4ccccc4)c13)C(=O)N(Cc1ccccc1OC)C2,0.8% (inactive)
16,COc1ccc(Sc2ccc(NC(=O)c3cccc(Cl)c3)cc2C#N)cc1,-1.17% (inactive)
17,COCc1[nH]nc2c1C(c1ccccc1)N(c1ccccc1)C2=O (stereo not given),0.32% (inactive)
18,C[C@@H](CN1C2=NC[C@@H](Cc3ccccc3)N2C[C@H]1Cc1ccc(O)cc1)NC(=O)CCC1CCCCC1,-0.86% (inactive)
19,Nc1nc2c(ncn2[C@@H]2O[C@H](C(=O)N[C@H](Cc3ccccc3)C(=O)NCC3CCCCC3)[C@@H](O)[C@H]2O)c(=O)[nH]1,-1.03% (inactive)
20,COC(=O)[C@]12C[C@H](CC(=O)NCc3cccc(C(F)(F)F)c3)C(=O)N(Cc3ccc4c(c3)OCO4)C1=C[C@H](COCc1ccccc1)O[C@@H]2C,-1.16% (inactive)
21,C=CCn1c(CCNC(=O)c2cccs2)n[nH]c1=S,-0.83% (inactive)
22,COC(=O)[C@]12C[C@H](CC(=O)NCc3ccccc3)C(=O)N(CCC3=CCCCC3)C1=C[C@H](C(C)(C)C)O[C@@H]2C,-0.45% (inactive)

row,SMILES,inhibition
1,Nc1nc2c(Br)ccc(Br)c2cc1C(=O)NCCc1ccccc1,3.73% (inactive)
2,O=C1C(=O)N(CCN2CCOCC2)C(c2ccccn2)/C1=C(/O)c1ccc(Cl)cc1 (stereo not given),0.67% (inactive)
3,COc1ccc(-n2nc3c(c2NC(=O)c2ccc(N4C(=O)CCC4=O)cc2)CSC3)cc1,0.18% (inactive)
4,CCOc1ccccc1C(=O)N1CCC[C@@H]1C(=O)N1CCC[C@H]1C(=O)NCc1ccccc1,2.14% (inactive)
5,COC(=O)C1=C(C)N(Cc2ccccc2C(F)(F)F)C(=NCc2ccc(OC)cc2)NC1c1cccc(C(F)(F)F)c1 (stereo not given),24.9% (active)
6,COc1ccc(NC(=O)CSc2nnc(Cc3ccccc3)c(=O)n2N)cc1,-0.48% (inactive)
7,CCOC(=O)Cc1csc(NC(=O)CSc2nnc(-c3cccnc3)n2Cc2ccco2)n1,-0.33% (inactive)
8,Cc1ccc(-n2c(SCC(=O)N3CCC(C(=O)O)CC3)nc3ccccc3c2=O)cc1C,-0.77% (inactive)
9,COC(=O)[C@H](CC(C)C)NS(=O)(=O)c1c(F)cccc1F,-2.8% (inactive)
10,CCN1C(=O)N[C@@H]2C[C@H](C(=O)N3CCCC3)[C@H](C)[C@H](c3ccccc3)C[C@@H]21,-1.63% (inactive)
11,S=c1ccc2ccccc2[nH]1,1.87% (inactive)
12,COCCCN1C(=O)C(=O)/C(=C(/O)c2ccc3c(c2)CC(C)O3)C1c1cccnc1 (stereo not given),3.22% (inactive)
13,O=C(COC(=O)c1ccccc1Cl)NC1CCCCCCC1,-1.4% (inactive)
14,N#Cc1ccc(OCCCN2CCC(C(O)(c3ccccc3)c3ccccc3)CC2)c(F)c1,1.27% (inactive)
15,Cc1[nH]c2ccccc2c1CC(=O)Nc1ccc(Nc2cccnc2)c(-c2cccc(Cl)c2)c1,0.12% (inactive)
16,CCCCNC(=O)c1c[nH]c2ccc(S(=O)(=O)Nc3ccc(OCC)cc3)cc2c1=O,2.91% (inactive)
17,CCOc1ccc2cc(C#N)c(SCC(=O)OC)nc2c1,33.3% (active)
18,Cc1ccc2nc(CN(C)C(=O)[C@@H](Cc3ccccc3)NC(=O)[C@H]3O[C@@H](n4ccc(=O)[nH]c4=O)[C@H](O)[C@@H]3O)[nH]c2c1,-1.8% (inactive)
19,Cc1cc(C)cc(NC(=O)C2CCCN(S(=O)(=O)c3ccc4[nH]c(=O)ccc4c3)C2)c1 (stereo not given),11.4% (active)
20,CCc1c(-c2ccccc2OC)ncn1CCc1ccccc1OC,0.74% (inactive)
21,O=C1C(=O)N(CCCN2CCOCC2)C(c2ccc([N+](=O)[O-])cc2)/C1=C(\O)c1ccc2c(c1)OCCO2 (stereo not given),-1.43% (inactive)
22,N#Cc1c(-c2cccs2)nc(SCC(=O)c2ccc(Br)cc2)[nH]c1=O,23.5% (active)

row,SMILES,inhibition
1,O=C(NCCOc1ccccc1)c1ccccc1F,-0.63% (inactive)
2,O=C(Oc1ccccc1)Oc1ccc2c(c1)oc(=O)c1ccccc12,28.2% (active)
3,Cc1nn(C)cc1C(=O)Nc1ccccc1Br,-1.45% (inactive)
4,OC(c1ccccc1)(c1ccccc1)C1CCN(CCCOc2ccc(-c3ccsc3)cc2)CC1,1.88% (inactive)
5,O=C(Nc1cccc(S(=O)(=O)Nc2ccc(Cl)cc2)c1)c1ccc2c(c1)OCCO2,9.35% (active)
6,Cc1nc(NC(=O)C(C)(C)C)sc1[N+](=O)[O-],-0.45% (inactive)
7,COc1ccc(S(=O)(=O)N2CCC(C(=O)N3CCCC3)CC2)cc1C,-0.08% (inactive)
8,COc1cccc(-c2cc(CNC(=O)[C@@H](Cc3ccccc3)NC(=O)[C@H]3O[C@@H](n4cnc(C(N)=O)n4)[C@H](O)[C@@H]3O)no2)c1,-2.73% (inactive)
9,COC(=O)[C@]12C[C@H](CC(=O)N3CCN(C(=O)C4CC4)CC3)C(=O)N(Cc3ccc4c(c3)OCO4)C1=C[C@H](C(C)(C)C)O[C@@H]2C,-1.36% (inactive)
10,C#CC(C)(C)NC(=O)c1cnc(-c2ccccc2)nc1-c1ccccc1,-1.56% (inactive)
11,CC(=O)Nc1ccc(C(=O)CSc2nc3ccc(C)cc3[nH]2)cc1,-0.81% (inactive)
12,Cc1c(-c2ccccc2)nc(N)c(C#N)c1-c1cccs1,12.2% (active)
13,Cc1cc(Br)ccc1NC(=O)c1sc2ncn(CC(=O)N3CCN(c4ccccn4)CC3)c(=O)c2c1C,11.3% (active)
14,O=C(CCC1CCCC1)N=C1SC2CS(=O)(=O)CC2N1Cc1ccccc1 (stereo not given),0.63% (inactive)
15,Cc1nc(-c2ccccc2)sc1-c1nc(-c2ccccc2)ncc1S(=O)(=O)c1ccccc1,10.9% (active)
16,CC(C)c1ccc(S(=O)(=O)N2CCN(C(=O)CN3C(=O)NC(C)(c4ccccc4)C3=O)CC2)cc1 (stereo not given),-0.6% (inactive)
17,CCCN1C(=O)c2[nH]nc(-c3ccccc3)c2C1c1ccccc1 (stereo not given),-1.03% (inactive)
18,COc1cccc(CC(=O)N2CCN(C(=O)C(=O)c3cccc(C(F)(F)F)c3)CC2)c1,0.18% (inactive)
19,CC(=O)N1C[C@@H](CO)[C@@H](N(C)C(=O)C(C)(C)C)C[C@H]1c1ccccc1Br,0.03% (inactive)
20,O=C(COc1ccc2c3c(c(=O)oc2c1)CCCC3)NCC(O)c1ccccc1 (stereo not given),0.6% (inactive)
21,COCCCNc1nc2c(-c3cccc(C)c3)nnn2c2ccc(Cl)cc12,10.3% (active)
22,Cc1noc(C)c1NC(=O)Nc1ccc2c(c1)C(=O)N([C@H](C)CO)C[C@H](C)[C@H](CN(C)Cc1ccncc1)OCCCC[C@@H](C)O2,0.19% (inactive)

row,SMILES,inhibition
1,O=C(NCCc1ccccn1)c1ccc(COc2ccccc2)o1,-2% (inactive)
2,COc1ccc(CC(=O)Nc2ccc(-c3nnc(-c4ccccc4)o3)cc2)cc1,9.44% (active)
3,COc1ccc(C2/C(=C(/O)c3ccc4c(c3)CC(C)O4)C(=O)C(=O)N2Cc2ccncc2)cc1 (stereo not given),2.5% (inactive)
4,C=CCn1c(SCC(=O)Nc2ccc(NC(C)=O)cc2)nc2sc(C)c(C)c2c1=O,1.19% (inactive)
5,Cc1ccc(-n2ncc3c2ncn2nc(-c4ccco4)nc32)c(C)c1,1.54% (inactive)
6,COc1ccc2ccccc2c1CNc1nnnn1C,0.54% (inactive)
7,C=CCOc1cccc(C2C(C(=O)c3ccc(C)o3)=C(O)C(=O)N2CCCn2ccnc2)c1 (stereo not given),11.1% (active)
8,COc1ccc(-n2nnnc2-c2nc3ccccc3s2)cc1,14.4% (active)
9,COc1cc(OC)cc(C(=O)NCCSCc2ccc(Cl)cc2)c1,-1.65% (inactive)
10,CC[C@H](NC(=O)[C@H](Cc1ccccc1)NC(=O)[C@H]1O[C@@H](n2cnc3c(=O)[nH]c(N)nc32)[C@H](O)[C@@H]1O)c1ccccc1,1.17% (inactive)
11,CCCCCCCCN1C(=O)[C@@H](CC(=O)N2CCN(C(=O)OCC)CC2)C[C@@]2(C(=O)OC)C1=C[C@H](C1CCCC1)O[C@@H]2C,-1.72% (inactive)
12,O=C(COC(=O)c1cccc(Cl)c1Cl)NC1CCCCCC1,-0.6% (inactive)
13,CCOc1ccc(C2/C(=C(/O)c3ccc4c(c3)CC(C)O4)C(=O)C(=O)N2CCCn2ccnc2)cc1 (stereo not given),1.05% (inactive)
14,O=C(O)Cn1cnc2c(NCc3ccccc3)ncnc21,1.02% (inactive)
15,COC(=O)c1c(-c2ccc(OC)cc2)c2c(c3c4ccccc4n(S(=O)(=O)c4ccc(C)cc4)c13)C(=O)N(C)C2,0.17% (inactive)
16,O=C(NCc1ccccc1)[C@@H]1CCCN1C(=O)[C@H]1CCCN1C(=O)c1cccc(Cl)c1,-0.83% (inactive)
17,Cc1nc(-c2ccccc2)sc1-c1nnc(C2CC2)o1,-1.07% (inactive)
18,Cc1cccc(Nc2nc3c(S(=O)(=O)c4ccccc4)nnn3c3ccccc23)c1C,16.5% (active)
19,Cc1cc2c3ccccc3[nH]c(=O)n2n1,0.66% (inactive)
